Assay results taken from PubChem BioAssay AID588763 (NMMLSC, 2011).
Results with a measured potency or affinity are listed apart. Active and inactive are the calls of the source. The rule behind the calls is not given here.

target: Beta-2 adrenergic receptor (Homo sapiens) (UniProt P07550); experiment: ADRB2 activation measured by internalization – cell-based, FAP fluorogen, flow cytometry, cherry pick 1, dose response (AID 588763); details: AM2.2-beta2AR cells, 90 min; series mostly up to 33 µM; activation (receptor internalization): at the top concentration
Sequence (P07550 whole entry, looked up): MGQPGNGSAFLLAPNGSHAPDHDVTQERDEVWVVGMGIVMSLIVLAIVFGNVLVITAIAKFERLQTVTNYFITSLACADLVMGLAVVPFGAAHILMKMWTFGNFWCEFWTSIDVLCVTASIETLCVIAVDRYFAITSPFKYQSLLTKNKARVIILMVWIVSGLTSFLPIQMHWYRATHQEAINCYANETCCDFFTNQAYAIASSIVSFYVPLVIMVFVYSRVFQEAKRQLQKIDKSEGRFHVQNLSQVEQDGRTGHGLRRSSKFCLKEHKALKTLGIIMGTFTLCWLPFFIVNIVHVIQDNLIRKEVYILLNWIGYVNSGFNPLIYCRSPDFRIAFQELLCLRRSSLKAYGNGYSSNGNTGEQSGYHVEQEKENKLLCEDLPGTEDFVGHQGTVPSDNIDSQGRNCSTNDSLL

Activation (receptor internalization), inactive:
N=c1n(CC(=O)c2ccc(Br)cc2)c2ccccc2n1Cc1ccccc1 110%, O=C(COc1ccc(S(=O)(=O)N2CCOCC2)cc1)Nc1ccc2c(c1)OCCO2 5.84%, CC(NC(=O)c1cc(COc2ccc3ncccc3c2)on1)c1ccc(F)cc1 (stereo not drawn) 27.1%, CCC(NC(=O)c1cc(COc2cncc(Cl)c2)on1)c1ccc(C)cc1 (stereo not drawn) -14.4%, O=C(c1cc(COc2ccc(F)cc2Cl)on1)N1CC2C[C@@H]3CC1C[C@H](C2)C3 -19%, CCCOc1ccc(-c2nnn(CC(=O)Nc3cccc(C(=O)OC)c3)n2)cc1 -10.7%, Cc1ccc(C(=O)c2cc([N+](=O)[O-])ccc2N2CCCCC2)c(C)c1 47.8%, Cc1ccccc1NC(=O)COc1ccc(S(=O)(=O)N2CCCC2)cc1C -0.639%, COc1ccc(-c2nc(NC(=O)c3cc(C(C)(C)C)nn3C)sc2C)cc1 33.8%, CCC(NC(=O)c1cc(COc2ccc(C)nc2)on1)c1ccc(C)cc1 (stereo not drawn) -7%, CC(C)c1nc2sc3c(NCc4ccccc4)ncnc3c2c2c1COC(C)(C)C2 13%, CCOC(=O)C1CCN(C(=O)COC(=O)c2ccccc2C(=O)c2ccc(Cl)cc2)CC1 27.5%, COc1ccccc1CCC(=O)Nc1cccc(S(=O)(=O)N2CCCCCC2)c1 6.06%, O=C(CSc1ccc(Cl)cc1)Nc1ccccc1N1CCN(C(=O)c2ccccc2)CC1 80.9%, COc1ccc(-n2nc3c(N4CCC(C(=O)NCc5ccco5)CC4)nnc(C)c3c2C)cc1 11%, Cc1ccc(OCC(O)Cn2c(=N)n(Cc3ccccc3)c3ccccc32)cc1 (stereo not drawn) 45.7%, CCOc1cc(/C=C2\CN(C)C/C(=C\c3ccc(O)c(OCC)c3)C2=O)ccc1O 72.9%, Cc1ccc(OCc2cc(C(=O)NC3CCc4ccccc43)no2)cn1 (stereo not drawn) -23%, COc1ccc(-c2nc3c4ccccc4ccn3c2CN2CCOCC2)cc1OC -4.07%, CC1CCN(C(C(=O)Nc2ccc3c(c2)OCO3)c2ccccc2)CC1 (stereo not drawn) 6.59%, CC1=NN(C(N)=S)C(=O)C1N=Nc1ccc(F)cc1 (stereo not drawn) -24%, O=C(Nc1ccc(-c2cccc(F)c2)cc1)C1CCCN(Cc2ccccn2)C1 (stereo not drawn) 15.9%, CC(NCc1ccc(OCc2ccc(Cl)cc2)cc1)C(O)c1ccccc1 (stereo not drawn) 66.1%, COc1cc(CNCCc2ccc(S(N)(=O)=O)cc2)ccc1OCc1ccc(Cl)cc1 46.7%, O=C(COc1ccc(S(=O)(=O)N2CCOCC2)cc1)Nc1ccc(Br)cc1 -5.92%, CCOc1cccc(CN2CCC(Oc3ccc(C(=O)N4CCCC4)cc3)CC2)c1 -17.1%, CCCCn1c(=N)n(CC(=O)c2ccc(Br)s2)c2ccccc21 98.7%, Cc1ccc(OCc2cc(C(=O)NCc3cc(F)ccc3C)no2)cn1 -17.5%, COc1ccc(-n2nc3c(N4CCC(C(=O)NCc5cccc(C)c5)CC4)nnc(C)c3c2C)cc1 48.5%, COC(=O)c1ccccc1NC(=O)COc1ccc(S(=O)(=O)N2CCCC2)cc1C 6.72%, CC1CCCN(C(C(=O)Nc2ccc3c(c2)OCO3)c2ccccc2)C1 (stereo not drawn) 35.9%, CCOC(=O)c1ccc(N=c2sc(C(=O)OC)cc(=O)n2-c2ccc(C(=O)OCC)cc2)cc1 35%

outcome, inactive:
COc1ccc(OC)c(S(=O)(=O)N(C)CC(=O)N2CCN(c3ccc(F)cc3)CC2)c1
